From PubChem BioAssay (NCATS)
“And” between values parts separate entries of the source, which are not always exact repeats. Equal entries are not always repeated. Results filed as inconclusive are left out. Where a structure was tested more than once in an assay, its records may differ in their call. The source made the active and inactive calls. Unless noted, calls come from the whole dose curve; as a rule, active = well fitted curve in the direction sought with a large enough effect; inconclusive = small, poorly fitted or top-dose-only effect, or another doubt; inactive = no such curve, though single readings can be large; an effect the other way counts as inactive or inconclusive.

Tests used:
[1] = biological target: Voltage-gated inwardly rectifying potassium channel KCNH2 (Homo sapiens) (UniProt Q12809); assay: qHTS Assay for Small Molecule Inhibitors of the Human hERG Channel Activity (AID 588834); conditions: U2OS BacMam hERG, FluxOR thallium flux fluorescence; series mostly up to 46.1 µM;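 note: lower thallium flux fluorescence means stronger hERG block; nearly all actives have a fitted effect of over 50% in size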; note: potency is the fitted concentration of half-maximal effect
How it was run: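 Thallium-flux (FluxOR) read-out on FDSS: fluorescence read 10 s before and 2 min after stimulation buffer. hERG-BacMam-transduced U2OS cells, compound exposure about 10 min. AC50 by standard Hill equation.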

[2] = biological target: Luciferin 4-monooxygenase (Photinus pyralis) (UniProt P08659); assay: Biochemical firefly luciferase enzyme assay for NPC (AID 624030);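 note: purified P. pyralis luciferase at 10 nM with luciferin and ATP substrate; nearly all actives have a fitted effect of over 70% in size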; conditions: purified P. pyralis luciferase, luminescence, 5 min; series mostly up to 58.6 µM
How it was run: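 Purified P. pyralis luciferase at 10 nM in 50 mM Tris Acetate (final), luminescence read within 5 minutes of enzyme addition to compounds. Activity normalised to PTC124 versus DMSO; concentration-response curves classed by r2, magnitude and activity.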

[3] = S16 Schwann cell PMP22 intronic element beta-lactamase assay (AID 624044; calls by dose curve; note: nearly all actives have a fitted effect of over 15% in size; note: potency is the fitted concentration of half-maximal effect); conditions: S16 rat Schwann cells, PMP22 element beta-lactamase FRET, 24 h; series mostly up to 38.3 µM
How it was run: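 Beta-lactamase reporter under a PMP22 intronic regulatory element in stable S16 rat Schwann cells; 24 h compound exposure. 460 nm blue signal normalized between DMSO (0%) and potassium clavulanate, with 535 nm FRET tracking viability; curves classed by r2 and response.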

[4] = biological target: Glutaminase kidney isoform, mitochondrial (Homo sapiens) (UniProt O94925); assay: qHTS for Inhibitors of Glutaminase (GLS): LOPAC Validation (AID 624146); conditions: glutaminase enzyme activity inhibition; series mostly up to 46.1 µM; note: nearly all actives have a fitted effect of over 60% in size; note: potency is the fitted concentration of half-maximal effect
How it was run: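 Compounds were pin-transferred onto hKGA, after which L-glutamine (1 mM solution) and a detection mix of glutamate oxidase, HRP and Amplex Red were added. Initial and 30 min RT fluorescence reads were collected.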

[5] = qHTS of Trypanosoma Brucei Inhibitors: LOPAC Validation (AID 624147); conditions: purified enzyme assay, luminescence, 45 min; series mostly up to 57.5 µM
How it was run: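 Luminescent Kinase-Glo Plus end-point after 45 min room-temperature reaction of T. brucei pyruvate kinase started with 130 uM ADP (final). Buffer TEA 50 mM pH 7.2 with KCl, MgCl2, BSA, Tween-20; titration-based qHTS with fitted concentration-effect curves.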

[6] = biological target: Glucagon-like peptide 1 receptor (Homo sapiens) (UniProt P43220); assay: qHTS of GLP-1 Receptor Agonists: LOPAC Validation (AID 624148); conditions: GLP-1R agonist cell assay; series mostly up to 46.1 µM;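 note: higher luminescence signal means agonism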
How it was run: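 HEK293 cells stably co-expressing GLP-1R and a cAMP-responsive luciferase reporter, plated 12 hours before compound, then incubated 4-6 hr at 37 deg C. Luminescence read 12 min after detection reagent.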

[7] = qHTS of Nrf2 Activators: LOPAC Validation (AID 624149); conditions: Nrf2/ARE reporter cell assay; series mostly up to 46.1 µM
How it was run: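 Cells (AREc32_Fluc) are plated at 1000 per well in OPTI-MEM containing 5% FBS and left overnight. Compounds are pinned in and incubated 24 hr at 37 deg C, and firefly luciferase is detected with Steady-Glo.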

[8] = HTS Assay for Allosteric Antagonists of the Human D2 Dopamine Receptor: Hit Validation in HTRF (AID 624455); conditions: Cells stably expressing D1 dopamine receptor, inhibition mode; series mostly up to 46.1 µM;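 note: stable D1 dopamine receptor cell line scored for blocking the D1 response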
How it was run: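 Inhibition of the D1-mediated response is measured by HTRF in cells that stably express the D1 dopamine receptor. Compounds reaching this step are hits from calcium-flux antagonism testing at EC80 dopamine in inducible Hek293 Trex D2 cells.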

[9] = S16 Schwann cell viability assay (CellTiter-Glo assay) (AID 624031); conditions: S16 rat Schwann cells viability, 24 h; series mostly up to 57.5 µM; note: nearly all actives have a fitted effect of over 70% in size; note: potency is the fitted concentration of half-maximal effect
How it was run: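 Native S16 rat Schwann cells, 500-750 cells/well in DMEM with 10% FBS, dosed with compound after overnight culture and incubated 24h at 37 degree Celsius/5% CO2. Viability by CellTiter-Glo luminescence; % activity normalized to no-cell wells and DMSO-treated cells.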

[10] = S16 Schwann cell PMP22 intronic element firefly luciferase assay (AID 624032); conditions: S16 rat Schwann cells, PMP22 element FLuc, 24 h; series mostly up to 57.5 µM; note: nearly all actives have a fitted effect of over 30% in size; note: potency is the fitted concentration of half-maximal effect
How it was run: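 Rat S16 Schwann cells stably carrying firefly luciferase driven by a PMP22 intronic element, in 10% FBS, treated 24 h at 37 C. ONE-Glo luminescence normalized to PTC124 control and DMSO (0%); curves classed by r2, magnitude and activity.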

Measured: Potency

Luciferin 4-monooxygenase (Photinus pyralis), sequence (P08659 whole entry, looked up): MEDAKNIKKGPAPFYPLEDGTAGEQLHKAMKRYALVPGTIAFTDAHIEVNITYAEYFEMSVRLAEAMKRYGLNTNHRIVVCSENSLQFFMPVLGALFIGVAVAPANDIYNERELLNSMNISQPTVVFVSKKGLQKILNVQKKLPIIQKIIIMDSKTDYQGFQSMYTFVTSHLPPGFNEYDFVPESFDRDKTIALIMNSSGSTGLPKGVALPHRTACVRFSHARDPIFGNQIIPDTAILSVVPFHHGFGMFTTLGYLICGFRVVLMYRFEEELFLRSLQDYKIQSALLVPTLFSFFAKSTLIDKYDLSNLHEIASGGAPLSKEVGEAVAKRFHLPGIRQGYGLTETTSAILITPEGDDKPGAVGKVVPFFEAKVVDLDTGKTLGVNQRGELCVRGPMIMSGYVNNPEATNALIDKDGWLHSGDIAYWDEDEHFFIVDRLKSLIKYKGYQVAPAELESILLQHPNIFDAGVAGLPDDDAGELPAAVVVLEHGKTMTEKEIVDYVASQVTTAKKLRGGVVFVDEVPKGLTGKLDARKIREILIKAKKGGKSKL
Glucagon-like peptide 1 receptor (Homo sapiens), sequence (P43220 whole entry, looked up): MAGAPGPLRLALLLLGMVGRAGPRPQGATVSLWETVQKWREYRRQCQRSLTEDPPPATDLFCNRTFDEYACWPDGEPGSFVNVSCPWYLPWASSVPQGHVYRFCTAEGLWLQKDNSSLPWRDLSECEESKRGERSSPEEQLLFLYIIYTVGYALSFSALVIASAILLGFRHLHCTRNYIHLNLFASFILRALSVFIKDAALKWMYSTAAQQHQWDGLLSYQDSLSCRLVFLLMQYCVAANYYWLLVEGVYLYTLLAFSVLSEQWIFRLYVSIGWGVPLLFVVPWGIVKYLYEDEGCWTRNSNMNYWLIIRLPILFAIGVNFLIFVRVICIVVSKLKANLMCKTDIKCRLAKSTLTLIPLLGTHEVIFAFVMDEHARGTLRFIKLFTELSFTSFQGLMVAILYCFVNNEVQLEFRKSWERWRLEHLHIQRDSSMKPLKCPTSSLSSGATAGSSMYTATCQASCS
Voltage-gated inwardly rectifying potassium channel KCNH2 (Homo sapiens), sequence (Q12809 whole entry, looked up): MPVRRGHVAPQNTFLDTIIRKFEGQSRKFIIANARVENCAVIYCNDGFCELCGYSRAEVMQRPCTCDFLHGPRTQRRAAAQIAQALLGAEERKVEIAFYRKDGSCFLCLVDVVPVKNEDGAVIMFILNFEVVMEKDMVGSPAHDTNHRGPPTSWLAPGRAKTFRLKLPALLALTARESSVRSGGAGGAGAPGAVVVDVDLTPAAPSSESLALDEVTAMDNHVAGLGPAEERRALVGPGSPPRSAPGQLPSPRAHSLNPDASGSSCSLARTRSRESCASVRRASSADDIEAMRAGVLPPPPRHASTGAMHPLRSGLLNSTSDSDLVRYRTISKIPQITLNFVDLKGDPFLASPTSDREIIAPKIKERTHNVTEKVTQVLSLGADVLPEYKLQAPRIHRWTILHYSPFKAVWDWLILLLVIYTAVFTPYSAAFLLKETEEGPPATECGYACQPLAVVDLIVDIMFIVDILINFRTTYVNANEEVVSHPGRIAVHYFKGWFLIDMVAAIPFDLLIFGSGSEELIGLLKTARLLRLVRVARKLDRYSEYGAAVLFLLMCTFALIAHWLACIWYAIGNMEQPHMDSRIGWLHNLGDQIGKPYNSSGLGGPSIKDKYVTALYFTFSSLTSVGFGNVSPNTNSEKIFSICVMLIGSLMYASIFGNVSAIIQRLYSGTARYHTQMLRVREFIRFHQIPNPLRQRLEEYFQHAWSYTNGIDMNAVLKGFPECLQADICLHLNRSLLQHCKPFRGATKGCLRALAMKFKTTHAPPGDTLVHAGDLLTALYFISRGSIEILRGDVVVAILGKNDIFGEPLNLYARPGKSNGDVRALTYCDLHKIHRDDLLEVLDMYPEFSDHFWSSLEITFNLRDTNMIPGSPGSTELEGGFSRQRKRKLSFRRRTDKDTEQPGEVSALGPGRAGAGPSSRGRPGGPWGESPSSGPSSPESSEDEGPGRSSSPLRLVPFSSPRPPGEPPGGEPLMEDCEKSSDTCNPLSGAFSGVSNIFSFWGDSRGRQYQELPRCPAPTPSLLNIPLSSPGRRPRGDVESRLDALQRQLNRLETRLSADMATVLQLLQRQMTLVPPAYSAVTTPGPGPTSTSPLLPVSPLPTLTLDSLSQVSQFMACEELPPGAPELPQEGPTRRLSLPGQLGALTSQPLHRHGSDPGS
Glutaminase kidney isoform, mitochondrial (Homo sapiens), sequence (O94925 whole entry, looked up, canonical isoform): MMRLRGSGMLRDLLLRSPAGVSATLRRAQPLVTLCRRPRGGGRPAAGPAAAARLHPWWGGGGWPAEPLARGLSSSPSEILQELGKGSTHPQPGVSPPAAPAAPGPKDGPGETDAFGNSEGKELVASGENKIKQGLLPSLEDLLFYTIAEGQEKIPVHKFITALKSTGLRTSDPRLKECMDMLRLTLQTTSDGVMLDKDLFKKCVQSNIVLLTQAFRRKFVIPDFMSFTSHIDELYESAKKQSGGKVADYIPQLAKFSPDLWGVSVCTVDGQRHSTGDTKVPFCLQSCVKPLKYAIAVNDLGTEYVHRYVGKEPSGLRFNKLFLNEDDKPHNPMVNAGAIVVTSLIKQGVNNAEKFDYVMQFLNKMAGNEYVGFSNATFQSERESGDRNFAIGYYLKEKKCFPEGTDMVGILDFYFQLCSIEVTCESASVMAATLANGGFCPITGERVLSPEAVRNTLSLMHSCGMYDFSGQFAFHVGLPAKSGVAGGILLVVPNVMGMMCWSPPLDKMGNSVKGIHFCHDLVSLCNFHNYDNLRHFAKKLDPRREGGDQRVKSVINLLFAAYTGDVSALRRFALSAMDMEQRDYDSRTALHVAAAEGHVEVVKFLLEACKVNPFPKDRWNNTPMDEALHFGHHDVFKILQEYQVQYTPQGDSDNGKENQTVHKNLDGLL

COc1cc(C(=O)OCCCN2CCCN(CCCOC(=O)c3cc(OC)c(OC)c(OC)c3)CC2)cc(OC)c1OC
active: [3] 15.8 µM
inactive: [2] | [4] | [5] | [6] | [7] | [8]
10 µM (active) and inactive: [1]

COCCc1ccc(OCC(O)CNC(C)C)cc1 (stereo not drawn)
inactive: [1] | [2] | [4] | [5] | [6] | [8]

CCOC(=O)C1=C(C)NC(C)=C(C(=O)OC)C1c1cccc([N+](=O)[O-])c1 (stereo not drawn)
inactive: [1] | [2] | [9] | [3] | [4] | [5] | [7] | [8]

Brc1c(NC2=NCCN2)ccc2nccnc12
inactive: [1] | [2] | [9] | [10] | [5] | [6] | [8]

CCN(Cc1ccncc1)C(=O)C(CO)c1ccccc1 (stereo not drawn)
inactive: [1] | [2] | [9] | [3] | [4] | [5] | [7] | [8]

O=C(O)CN(CCN(CC(=O)O)CC(=O)O)CCN(CC(=O)O)CC(=O)O
inactive: [1] | [2] | [9] | [4] | [5] | [8]

C#CCN(C)CCCOc1ccc(Cl)cc1Cl
inactive: [10] | [3] | [4] | [5] | [6] | [7] | [8]
active: [1] 12.6 µM

C[N+](C)(C)CCCCCCCCCC[N+](C)(C)C
inactive: [1] | [9] | [10] | [4] | [5] | [7] | [8]

COC(=O)C1=C(C)NC(C)=C(C(=O)OC(C)(C)CN(C)CCC(c2ccccc2)c2ccccc2)C1c1cccc([N+](=O)[O-])c1 (stereo not drawn)
inactive: [2] | [3] | [4] | [5] | [6] | [8]
active: [1] 0.891 µM | [10] 22.8 µM

C[C@H](CS)C(=O)N1CCC[C@H]1C(=O)O
inactive: [1] | [2] | [10] | [4] | [5] | [7] | [8]

CN(C(=O)CCCOc1ccc2[nH]c(=O)ccc2c1)C1CCCCC1
inactive: [1] | [2] | [9] | [3] | [4] | [5] | [6] | [7] | [8]

CCCC(C(=O)OCCN(CC)CC)(c1ccccc1)c1ccccc1
inactive: [2] | [10] | [3] | [4] | [5] | [8]
active: [1] 11.2 µM and 10 µM

CC(C(=O)O)c1ccc(CC2CCCC2=O)cc1 (stereo not drawn)
inactive: [1] | [2] | [10] | [3] | [4] | [5] | [6] | [7] | [8]

Cc1nc2c([nH]1)c(=O)n(C)c(=O)n2Cc1ccco1
inactive: [1] | [2] | [9] | [4] | [5] | [7] | [8]

CC(=O)OC(C)C[N+](C)(C)C (stereo not drawn)
inactive: [1] | [4] | [5] | [6] | [7] | [8]

CN1C(=O)CC[C@H]1c1cccnc1
inactive: [1] | [4] | [5] | [6] | [8]

CO[C@@]1(NC(=O)CSCC#N)C(=O)N2C(C(=O)O)=C(CSc3nnnn3C)CS[C@@H]21
inactive: [1] | [5] | [6] | [7] | [8]

CCCN(CCC)C(=O)C(CCC(=O)O)NC(=O)c1ccccc1 (stereo not drawn)
inactive: [1] | [4] | [5] | [8]

CCN(CC)CCNC(=O)c1cc(S(C)(=O)=O)ccc1OC
inactive: [2] | [9] | [10] | [4] | [5] | [8]

CC1=C(C)C(=O)C(CCCCC#CCCCC#CCO)=C(C)C1=O
inactive: [2] | [3] | [5] | [8]
active: [4] 11.2 µM

CN1C[C@H](C(=O)N[C@]2(C)O[C@@]3(O)[C@@H]4CCCN4C(=O)[C@H](Cc4ccccc4)N3C2=O)C[C@@H]2c3cccc4[nH]cc(c34)C[C@H]21
inactive: [2] | [3] | [4] | [5]

CCc1c(C)[nH]c2c1C(=O)C(CN1CCOCC1)CC2 (stereo not drawn)
inactive: [1] | [5] | [6] | [8]

c1cc(CN2CCCCC2)cc(OCCCNc2nc3ccccc3s2)c1
inactive: [2] | [10] | [3] | [4] | [5] | [6] | [8]

N[C@@H](COP(=O)(O)O)C(=O)O
inactive: [1] | [4] | [5] | [6] | [8]

COc1cc2c(cc1OC)-c1cc(=Nc3c(C)cc(C)cc3C)n(C)c(=O)n1CC2
inactive: [2] | [4] | [5] | [7] | [8]
active: [9] 32.2 µM | [10] 6.42 µM | [3] 22.4 µM

Nc1c2c(nc3ccccc13)CCCC2O (stereo not drawn)
inactive: [2] | [10] | [4] | [5] | [6] | [7] | [8]

NC(=O)c1cn(Cc2c(F)cccc2F)nn1
inactive: [2] | [9] | [10] | [4] | [5] | [6] | [7] | [8]

CN(C)CCN(Cc1cccs1)c1ccccn1
inactive: [2] | [10] | [4] | [5] | [6] | [7] | [8]
